# Sampled rows, rich in hits. Any-hit rate of the full collection: about 2.8%.
# Pol kappa inh = inhibitors of human DNA polymerase kappa | Q9UBT6 | purified Pol kappa, fluorescent DNA synthesis assay, 10 min | Potency, µM (series often up to 107 µM), without a hit: top-dose activity, negative = inhibition, most hits filed as inhibitors | hit rate 0.53% among 400,000; also: potency is read from the fitted curve at half-maximal effect; % is scaled to controls: 0 for no effect and ±100 for the full control effect
#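 Here, compound and 10 nM enzyme are combined for 15 min at room temperature; adding 50 nM substrate (final) starts DNA synthesis, tracked by fluorescence at 0 and 10 min against buffer-only wells.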
# PI4K2A inh = blocks human PI4K2A kinase activity | purified PI4K2A, ADP-Glo luminescence, 1 h; active compounds read low | AID 1346378 | hit rate 0.13% among 420,000 | activity change, negative = inhibition, % at 76.9 µM; in the data active = activity change below about -50%; inconclusive = mostly about -30% to -49%;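 also: -100% = wells without enzyme as full effect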
# Target sequence (Q9BTU6 whole entry, looked up): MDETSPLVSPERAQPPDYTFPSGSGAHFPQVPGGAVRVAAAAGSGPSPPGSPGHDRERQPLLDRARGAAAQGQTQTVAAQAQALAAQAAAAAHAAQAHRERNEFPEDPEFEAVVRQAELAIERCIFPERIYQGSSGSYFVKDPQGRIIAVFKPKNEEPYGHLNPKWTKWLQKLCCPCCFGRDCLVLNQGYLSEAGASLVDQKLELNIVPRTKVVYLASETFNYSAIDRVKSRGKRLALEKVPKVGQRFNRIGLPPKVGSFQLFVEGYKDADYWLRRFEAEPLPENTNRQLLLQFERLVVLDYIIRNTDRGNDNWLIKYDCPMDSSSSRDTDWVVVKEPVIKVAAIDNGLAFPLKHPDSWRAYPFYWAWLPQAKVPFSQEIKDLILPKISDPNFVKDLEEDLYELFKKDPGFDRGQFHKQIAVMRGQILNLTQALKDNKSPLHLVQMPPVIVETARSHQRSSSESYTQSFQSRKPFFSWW
#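 ADP-Glo luminescence measured ADP generated by PI4K2A enzyme (4 ug/mL before mixing) with 1.2 mM PI substrate (pre-mix) and 300 microM ATP (pre-mix). Tris pH7.5 buffer with MgCl2, Triton X-100; 1 h reaction at ambient temperature.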
# Pol eta inh = blocks human DNA polymerase eta activity | AID 588591 | hit rate 1.2% among 390,000 | Potency, µM (top dose mostly 114 µM), inactives show at the highest dose activity change, negative = inhibition, hits mostly inhibitors | Q9Y253 | recombinant Pol eta, fluorescent DNA replication assay; also: potency is read from the fitted curve at half-maximal effect; % is scaled to controls: 0 for no effect and ±100 for the full control effect
#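 Pol eta (10 nM) was preincubated with compounds for 15 min at room temperature, after which fluorescent replication substrate (50 nM final) was added to start the reaction. Fluorescence was read kinetically at 0 and 10 min.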
# PI5P4Ka inh = blocks human PI5P4K alpha kinase activity | P48426 | PI5P4Kalpha enzyme, ADP-Glo luminescence, 60 min; active compounds read low | max response, % | hit rate 1.2% among 330,000; active = max response of -50% or lower; inconclusive = between -30% and -50%; inactive = -30% or higher; also: value at the top dose of about 77 µM; % is scaled to controls: 0 for no effect and ±100 for the full control effect
#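 ADP-Glo luminescence end-point after a 60 min room-temperature kinase reaction. PI5P4Kalpha and substrate in HEPES pH 7.4 buffer with EGTA, 0.1% CHAPS and 5% DMSO; ATP at 5 microM final.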
# Pol iota inh = DNA polymerase iota (human) inhibition; Q9UNA4; Pol iota fluorescent replication assay, 10 min; Potency, µM (titrated, usually from 115 µM), without a hit: at the top dose activity, negative = inhibition, usual class: inhibitors; hit rate 1% among 390,000; also: potency is read from the fitted curve at half-maximal effect
#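 Pol iota at 10 nM preincubated 15 min with compounds at room temperature; reaction started with fluorescent substrate, 50 nM final. Fluorescence read kinetically at 0 and 10 min; buffer-only wells as negative control.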
# POLB inh = DNA polymerase beta (human) inhibition; P06746; Pol beta primer extension/strand displacement, fluorescence kinetic; Potency, µM (top dose mostly 114 µM), for the others: top-dose activity change, negative = inhibition, actives largely listed as inhibitors; hit rate 1.3% among 340,000; AID 485314; also: potency is read from the fitted curve at half-maximal effect; % is scaled to controls: 0 for no effect and ±100 for the full control effect
#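 Curves were derived by four-parameter Hill fits of normalized qHTS data. The kinetic fluorescent primer-extension read was taken at 0 and 10 min after 50 nM substrate, following a 15 min room-temperature preincubation of 10 nM enzyme with compounds.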
# * marks the source's active call; other numbers are inactive results; ? = inconclusive; . = no result shown; [ ] = another dose, or the depositor's remark. Unless noted, calls follow the shape of the dose curve; as a rule, active = well fitted inhibition curve with a large enough effect; inconclusive = small, poorly fitted or top-dose-only effect, or another doubt; inactive = no such curve, though single readings can be large or run the other way.
SMILES,Pol kappa inh,PI4K2A inh,Pol eta inh,PI5P4Ka inh,Pol iota inh,POLB inh
Cc1ccc(C)c(S(=O)(=O)c2cn(Cc3ccccc3)c3cc(N4CCCC4)c(F)cc3c2=O)c1,-4%,-7,-18%,.,67%,3%
CCCCCCn1cc(CN2CC(N(C)CCC)CS2(=O)=O)nn1 (stereo not drawn),.,-5,.,1,.,.
COc1ccc(N=C2NC(=O)/C(=C\c3ccco3)S2)cc1,?,-11,?,-59*,40µM*,20µM*
COc1cccc(N=C2NC(=O)/C(=C/c3cc([N+](=O)[O-])ccc3O)S2)c1,-11%,5,28µM*,-76*,?,40%
O=Nc1ccc(NOC(=O)c2ccccc2Br)cc1,-14%,?,6%,0,120%,79µM*
Oc1ccc(C[C@@H]2CNC(=S)N2CCc2cc(C(F)(F)F)cc(C(F)(F)F)c2)cc1,-5%,-2,-27%,9,22%,?
Cc1c(C)n(C)c2ccc(C(=O)NCCc3ccc(Cl)cc3)cc12,-14%,3,-12%,.,-8%,-29%
CCN1CCN(Cc2ccc(NC(=O)c3ccc(C)c(/C=C/c4cnc(Nc5cc(N6CCNCC6)nc(C)n5)cn4)c3)cc2C(F)(F)F)CC1,-34%,-4,79µM*,-74*,?,11%
COc1ccc(C2C(C(=O)Nc3ccc(Cl)c(Cl)c3)CCC(=O)N2c2ccc(OC)cc2)cc1 (stereo not drawn),.,-2,.,.,.,.
O=C(/C=C/c1cccs1)Nc1ccc([N+](=O)[O-])cc1,-22%,5,-4%,-13,2%,-18%
COC(=O)C[C@H]1CC[C@H](NC(=O)Nc2ccccc2)[C@@H](CO)O1,.,-3,.,8,.,.
Cc1ccc(CN2[C@H]3CCCC[C@@H]3OCCS2(=O)=O)cc1,-2%,.,.,.,19%,.
CN(/C=C/C(=C/C=[N+](C)c1ccccc1)OCCCS(=O)(=O)[O-])c1ccccc1,?,-5,?,-3,?,28µM*
COc1ccc(O)c(/C=N/NC(=O)c2ccc(CSc3nc(C)cc(C)n3)cc2)c1,?,0,?,-6,?,25µM*
CC(=NNC(=O)c1ccncc1)c1ccccc1Cl,-6%,5,-3%,-2,56%,.
COc1ccc(-c2nc(SCC(=O)NCc3ccco3)c(-c3ccccc3)[nH]2)cc1OC,-6%,5,-2%,-2,10%,-20%
Cc1ccc(NC(=O)CCC(=O)N/N=C/c2ccc([N+](=O)[O-])o2)cc1C,-16%,4,-8%,-12,?,?
COc1ccc(O)c(/C=N/NC(=O)c2ccc(OCc3cccc(Br)c3)cc2)c1,-9%,-4,-10%,.,?,16µM*
CCOc1cc(/C=C2/NC(=O)NC2=O)cc(Br)c1OCc1ccc(C(=O)O)cc1,-1%,?,?,?,?,25µM*
COC(=O)C1=C(CSc2nc3c(cc2C#N)CN(C)CC3)OC(N)=C(C#N)C1c1ccc(F)cc1 (stereo not drawn),71µM*,?,?,.,14µM*,?
Brc1ccc(CSc2nnc(SCc3ccccc3)s2)cc1,.,4,.,.,.,.
Cc1ccnc(NC(=O)CS(=O)(=O)c2ccccc2)c1,-1%,-6,-14%,3,19%,1%
COc1ccc(C(=O)n2nc(-c3ccco3)nc2SC)cc1OC,-10%,7,?,-23,32µM*,?
O=C(Nc1ccc(S(=O)(=O)Nc2nccs2)cc1)c1ccc(F)cc1,-10%,-1,-16%,5,106%,-14%
Clc1nssc1=Nc1ccc(Br)cc1,-5%,7,2%,-57*,121%,49%
SMILES,Pol kappa inh,PI4K2A inh,Pol eta inh,PI5P4Ka inh,Pol iota inh,POLB inh
CC(=O)c1cccc(NC(=O)CSc2ccc(-c3ccccn3)nn2)c1,-10%,3,-1%,0,20%,1%
Cc1nn(CCc2nc(-c3ccco3)cs2)c2[nH]c(=O)cc(C(F)(F)F)c12,35µM*,-16,32µM*,.,13µM*,22µM*
Cc1ccc(-c2n[nH]c(=S)n2/N=C\c2ccco2)cc1,-3%,-4,-25%,0,13%,26%
COc1ccc(CN2CC[C@H]3C=CC[C@@H](C(=O)Nc4ccc(Cl)cc4Cl)[C@H]3C2=O)cc1OC,-18%,.,.,.,6%,.
COc1ccccc1NC(=O)CSc1nc(O)cc(=O)n1-c1ccccc1OC,-37%,-3,-5%,.,40µM*,?
COc1ccc(/C=N/NC(=O)c2ccccc2OC)cc1COc1ccccc1[N+](=O)[O-],-1%,-7,-15%,-12,-29%,?
Cc1ccc(CN2C(=O)N/C(=C/c3ccc4c(c3)n(C)c(=O)n4C)C2=O)cc1,.,.,.,.,.,-18%
COc1ccccc1/C=C(/CC(=O)NCc1ccc(F)cc1)c1nc2ccccc2s1,-17%,-10,?,?,?,45µM*
CCN(c1ccccc1C)S(=O)(=O)c1nnc(NC(=O)c2ccco2)s1,?,-7,50µM*,-9,?,?
CC1(c2ccc3c(c2)OCCO3)NC(=O)N(CC(=O)c2ccc[nH]2)C1=O (stereo not drawn),-11%,-13,?,-53*,?,.
CC(=O)N/C(=C/c1ccccc1)c1sc2ccccc2[n+]1CCCCI,-33%,.,.,.,?,.
OC[C@H]1O[C@H](O[C@]2(CCl)O[C@H](CCl)[C@@H](O)[C@@H]2O)[C@H](O)[C@@H](O)[C@H]1Cl,.,3,.,.,.,.
O=C(NC1CCCC1)c1ccc2nc(-c3ccco3)c(-c3ccco3)nc2c1,22µM*,?,3.5µM*,-63*,?,50µM*
O=C(O)c1cccc(NC2=C(N3CCOCC3)C(=O)c3ccccc3C2=O)c1,-7%,-14,-22%,-10,?,?
Cc1cccc(-c2nnn3c2nc(NCc2ccc4c(c2)OCO4)c2ccccc23)c1,-4%,-53*,-18%,.,30%,8%
Cc1c(C=Nc2ccc(S(=O)(=O)CCO)cc2)c(O)[nH]c(=O)c1C#N,-4%,-13,-9%,-78*,40%,.
O=c1[nH]c(/C=C/c2ccccc2Cl)c([N+](=O)[O-])c(=O)[nH]1,-27%,-15,28µM*,-69*,?,-8%
CC(C)NC(=O)N1CC[C@@]2(CCCN(C(=O)c3cnccn3)C2)C1,-5%[60.1 µM],.,.,.,.,.
CCOC(=O)C1=C(C)N=c2s/c(=C/c3ccco3)c(=O)n2C1c1cccc(OC)c1 (stereo not drawn),-27%,-18,?,-23,?,32µM*
COc1ccc(/C=C(/NC(=O)c2cccs2)C(=O)NCc2ccco2)cc1OC,8%,4,-7%,0,12%,3%
CC1(C)NC(=O)N(CC(=O)OCC(=O)c2ccc(Br)s2)C1=O,-23%,-4,?,-64*,?,.
COc1ccc(C(=O)c2ccc(C)cc2)c(OC)c1OC,-10%,-2,-8%,1,107%,.
CCOc1ccc(NC(=O)CN2C(=O)c3ccccc3Sc3ccc(C(=O)OC)cc32)cc1,-1%[60.1 µM],-3,?,.,4%,79µM*

# Compound activity from PubChem.
